Test results taken from PubChem BioAssay.
Values joined by “and” are separate entries in the source; they are usually repeats but may differ in a detail not shown here. Equal values may be shown once. Active and inactive are the calls of the source. Unless noted, no stated cut-off is given here; in the data, active means inhibition above about 80%; inactive means the rest.

Key:
[1] = LFS_MB_P medulloblastoma growth inhibition, cell-based, chromothripsis tumors, cisplatin or BGB combos (AID 1671449); details: LFS_MB_P medulloblastoma cells;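 further: cells exposed for 96 hours; 0% = vehicle DMSO and 100% = killing by high DMSO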
[2] = HDN33 neuroblastoma growth inhibition, cell-based, chromothripsis tumors, cisplatin or BGB combos (AID 1671450); details: HDN33 neuroblastoma cells, stronger effect = higher value;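 further: cells exposed to compound for four days; 0% = vehicle DMSO and 100% = cell killing by high DMSO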
[3] = ICB984 medulloblastoma cell growth inhibition, synergistic combos for chromothripsis tumors, cisplatin or BGB combos (AID 1671451; call rule not given here;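 further: cells exposed for 96 hours before readout; 0% = vehicle DMSO and 100% = killing by high DMSO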); details: ICB984 medulloblastoma cells, drug combinations, stronger effect = higher value
[4] = LFS_MB_1R medulloblastoma cell growth inhibition, synergistic combos for chromothripsis tumors, cisplatin or BGB combos (AID 1671452); details: LFS_MB_1R medulloblastoma cells, stronger effect = higher value;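 further: cells exposed for 96 hours before readout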
[5] = HTB85 osteosarcoma cell growth inhibition, synergistic combos for chromothripsis tumors, BGB or cisplatin IC20 combos (AID 1671453); details: HTB85 osteosarcoma cells, drug combinations, stronger effect = higher value;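 further: cells exposed for 96 hours before readout; 0% = vehicle DMSO and 100% = high DMSO killing control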
[6] = CRL2098 osteosarcoma cell growth inhibition, synergistic combos for chromothripsis tumors, BGB or cisplatin IC20 combos (AID 1671454); details: CRL2098 osteosarcoma cells, drug combinations, stronger effect = higher value;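 further: cells exposed for 96 h before readout; 0% = vehicle DMSO and 100% = killing by high DMSO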
[7] = HD-MB03 medulloblastoma cell growth inhibition, synergistic combos for chromothripsis tumors, BGB or cisplatin IC20 combos (AID 1671455; in the data active means inhibition above about 83%;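 further: 0% = vehicle DMSO and 100% = high DMSO as cytotoxic control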); details: HD-MB03 medulloblastoma cells, stronger effect = higher value
[8] = UWB1.289 ovarian carcinoma cell growth inhibition, synergistic combos for chromothripsis tumors, BGB or cisplatin combos (AID 1671456); details: UWB1.289 ovarian carcinoma cells, stronger effect = higher value;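 further: cells exposed to compound for four days; 0% = vehicle DMSO and 100% = killing by high DMSO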
[9] = LFS_MB_2R medulloblastoma cell growth inhibition, synergistic combos for chromothripsis tumors, cisplatin combos (AID 1671457); details: LFS_MB_2R medulloblastoma cells, stronger effect = higher value;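 further: cells exposed to compound for four days before readout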
[10] = MDA-MB-436 breast carcinoma cell growth inhibition, synergistic combos for chromothripsis tumors, BGB or cisplatin combos (AID 1671458; call rule not given here;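 further: cells exposed for 96 hours; 0% = vehicle DMSO and 100% = killing by high DMSO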); details: MDA-MB-436 breast carcinoma growth inhibition, drug combinations, stronger effect = higher value
[11] = UWB1.289_BRCA1 ovarian cancer growth, cell-based, BGB or cisplatin combinations (AID 1671459); details: UWB1.289 BRCA1 ovarian carcinoma, drug combinations, stronger effect = higher value
[12] = human astrocyte viability loss, single and combined drugs, cytotoxicity control for chromothriptic childhood tumor combination screen, cell-based, BGB or cisplatin IC20 combos (AID 1671460); details: Human astrocytes, drug combinations, stronger effect = higher value;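 further: cells exposed to compounds for 96 hours before viability readout; 0% = vehicle and 100% = killing control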
[13] = growth inhibition of BT084 medulloblastoma cells, cell-based, ICGC_MB145, cisplatin and BGB IC40 combos (AID 1671461); details: drug combinations, stronger effect = higher value;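 further: cells exposed to drugs for 96 hours; 0% = vehicle DMSO and 100% = high DMSO full killing control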
[14] = growth inhibition of RCMB18 medulloblastoma cells, cell-based, cisplatin and BGB IC40 combos (AID 1671462); details: stronger effect = higher value;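 further: cells exposed to compound for four days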
[15] = growth inhibition of CRL1545 osteosarcoma cells, cell-based, cisplatin and BGB IC20 combos (AID 1671464); details: stronger effect = higher value;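 further: cells exposed to compound for 96 hours before readout; 0% = vehicle DMSO and 100% = high DMSO killing control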
[16] = measured here: combination with BGB IC40, at 0.05 µM
[17] = measured here: with BGB IC20 combination, at 0.5 µM
[18] = measured here: with cisplatin IC20 combination, at 0.5 µM
[19] = measured here: combination with cisplatin, at 0.5 µM
[20] = measured here: combination with cisplatin, at 5 µM

SMILES: COc1cc([C@@H]2c3cc4c(cc3[C@H](O)[C@H]3COC(=O)[C@H]23)OCO4)cc(OC)c1O
- inhibition ([1]; at 0.5 µM, stronger effect = higher value): -9.98% (inactive) and 8.43% (inactive)
- inhibition ([1]; measured here: combination with BGB IC20, at 0.005 µM): -2.59% and -6.87%
- inhibition ([1]; measured here: combination with BGB IC40, at 0.005 µM): 7.46% and -20.3%
- inhibition [1, 16]: 35.2% and -17%
- inhibition ([1]; measured here: combination with cisplatin, at 0.5 µM, stronger effect = higher value): -26% and 12.8%
- inhibition ([1]; measured here: combination with cisplatin, at 5 µM, stronger effect = higher value): 48% and 29.7%
- inhibition ([2]; BGB combo, at 5 µM): 64.5% and 57.8%
- inhibition ([2]; at 0.5 µM): 76% (inactive) and 68.9% (inactive)
- inhibition ([2]; cisplatin combo, at 5 µM): 60.1% and 62.6%
- inhibition [2, 17]: 66.9% and 60.4%
- inhibition [2, 18]: 69% and 58.6%
- inhibition ([2]; single agent, at 5 µM): 77.6% and 81.6%
- inhibition ([3]; BGB IC20 combo, at 0.005 µM): 12.7% and -7.66%
- inhibition ([3]; BGB IC40 combo, at 0.005 µM): 1.81% and -7.75%
- inhibition ([3]; BGB IC40 combo, at 0.05 µM): 4.84% and 20.6%
- inhibition ([3]; at 0.5 µM): -16.8% (inactive) and -20% (inactive)
- inhibition ([3]; cisplatin combo, at 0.05 µM): 1.07% and 20.6%
- inhibition ([3]; cisplatin combo, at 0.5 µM): -39.6% and -30.5%
- inhibition ([3]; cisplatin combo, at 5 µM): -37.8% and -5.3%
- inhibition ([3]; measured here: 5 uM single agent, at 5 µM): 0.691% and -3.02%
- inhibition ([4]; at 0.5 µM): 4.95% (inactive) and 4.02% (inactive)
- inhibition [4, 16]: -9.68% and 4.85%
- inhibition [4, 19]: -26.6% and 18%
- inhibition [4, 20]: 44.6% and 52.8%
- inhibition ([5]; at 0.5 µM): 70% (inactive) and 60.4% (inactive)
- inhibition ([5]; measured here: with BGB IC20, at 0.5 µM): 56.9% and 41.3%
- inhibition ([5]; measured here: with BGB IC20, at 5 µM): 58.2% and 51.8%
- inhibition ([5]; measured here: with cisplatin IC20, at 0.5 µM): 60.9% and 54%
- inhibition ([5]; measured here: with cisplatin IC20, at 5 µM): 70.5% and 80%
- inhibition ([5]; single agent, at 5 µM): 87% and 84.5%
- inhibition ([6]; at 0.5 µM): 57.9% (inactive) and 29.8% (inactive)
- inhibition ([6]; measured here: combination with BGB at IC20, at 0.5 µM): 50.3% and 29.8%
- inhibition ([6]; measured here: combination with cisplatin at IC20, at 0.5 µM): 57.2% and 5.54%
- inhibition ([7]; at 0.5 µM): 71.7% (inactive) and 69.2% (inactive)
- inhibition ([7]; measured here: combo with BGB at IC20, at 0.5 µM): 61.9% and 65.3%
- inhibition ([7]; measured here: combo with cisplatin at IC20, at 0.5 µM): 71.7% and 65.8%
- inhibition ([8]; at 0.5 µM): 44% (inactive) and 35.9% (inactive)
- inhibition ([8]; measured here: inhibition with BGB combination, at 0.05 µM): -0.844% and 8.28%
- inhibition ([8]; measured here: inhibition with cisplatin combination, at 0.05 µM): 0.424% and -0.759%
- inhibition ([9]; at 0.5 µM): 13.5% (inactive) and -0.16% (inactive)
- inhibition [9, 19]: 23.7% and 7.38%
- inhibition [9, 20]: 37.2% and 35.6%
- inhibition ([10]; at 0.5 µM): 56.1% (inactive) and 45.1% (inactive)
- inhibition ([10]; measured here: BGB combination, at 0.5 µM): 36% and 23.1%
- inhibition ([10]; measured here: BGB combination, at 5 µM): 45.8% and 43.9%
- inhibition ([10]; measured here: cisplatin combination, at 0.5 µM): 63.1% and 44.6%
- inhibition ([10]; measured here: cisplatin combination, at 5 µM): 70.8% and 69%
- inhibition ([11]; BGB combination, concentration series, at 5 µM): 55.3% and 54.8%
- inhibition ([11]; at 0.5 µM): 51.6% (inactive) and 46.7% (inactive)
- inhibition ([11]; cisplatin combination, concentration series, at 5 µM): 64.1% and 63.1%
- inhibition ([12]; at 0.5 µM): 69.7% (inactive) and 62.4% (inactive)
- inhibition ([12]; measured here: combo with BGB IC20, at 0.5 µM): 66.6% and 57.1%
- inhibition ([12]; measured here: combo with cisplatin IC20, at 0.5 µM): 62.5% and 52.4%
- inhibition ([13]; at 0.5 µM): 23.1% (inactive) and 7.97% (inactive)
- inhibition ([13]; cisplatin combination, at 0.5 µM): -0.605% and 4.61%
- inhibition ([13]; cisplatin combination, at 5 µM): 43.4% and 22.5%
- inhibition ([13]; measured here: BGB IC40 combination 0.05 uM, at 0.05 µM): 7.15% and -9.48%
- inhibition ([13]; single agent, at 5 µM): 73.2% and 24.9%
- inhibition ([14]; at 0.5 µM): 6.51% (inactive) and -0.09% (inactive)
- inhibition ([14]; cisplatin combo, at 5 µM): 39.6% and 46.7%
- inhibition ([14]; measured here: BGB IC40 combination, at 0.05 µM): -8.85% and -7.39%
- inhibition [14, 19]: 22% and 15.3%
- inhibition ([14]; single agent, at 5 µM): 43.2% and -3.33%
- inhibition ([15]; at 0.5 µM): 56.5% (inactive) and 47% (inactive)
- inhibition [15, 17]: 55% and 43.8%
- inhibition [15, 18]: 57.3% and 48.6%
- inhibition ([15]; single agent, at 0.05 µM): -5.66% and 32.2%
- inhibition ([15]; single agent, at 5 µM): 83% and 76.2%
